# Assay results reported in PubChem BioAssay (NCATS).
# Results filed as inconclusive are left out. Unmarked numbers belong to inactive results. The source made the active and inactive calls. The call rests on the fitted dose curve; in most records, active means well fitted curve in the direction sought with a large enough effect; inconclusive means small, poorly fitted or top-dose-only effect, or another doubt; inactive means no such curve, though single readings can be large; an effect the other way counts as inactive or inconclusive.
# Target: Aldehyde dehydrogenase, mitochondrial (Homo sapiens) (UniProt P05091)
# Assay: qHTS for Inhibitors of the Aldehyde Dehydrogenase Family (ALDH2) Primary screen (AID 2061308);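 further: plate controls were vehicle for no effect and reference inhibitor for full effect; nearly all actives have a fitted effect of over 55% in size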
# Conditions: ALDH2 enzyme inhibition qHTS, 1536-well; series mostly up to 56 µM; activity change, negative = inhibition: at the top concentration
SMILES,"activity change, negative = inhibition",Potency
Cc1ccc(NS(=O)(=O)c2ccc3c(c2)n(C)c(=O)n3C)cc1C,0.683%,
CC(C)(C)c1ccc(CSc2nc3ncc(Br)cc3[nH]2)cc1,9.22%,
Cc1ccsc1CNc1ncnc2ccc(-c3ccc4c(c3)OCO4)cc12,-3.52%,
O=C(OCC#CCSc1nnc(-c2cccc3ccccc23)o1)c1ccc(SC(F)(F)F)cc1,3.34%,
Oc1cccc2cc(CNc3ccccc3F)cnc12,6.86%,
Cc1nc(NCc2ccccc2)c2nc(-c3ccccc3)n(CC(C)(C)CN(C)C)c2n1,-28.6%,
O=c1[nH]c2ccc(S(=O)(=O)N3CCN(S(=O)(=O)c4ccc5c(c4)OCCO5)CC3)cc2[nH]c1=O,4.04%,
CC(C)(C)OC(=O)NCc1nnc(-c2cc3ccccc3[nH]2)s1,0.478%,
CC(C)(C)[C@H](NC(=O)c1ccc(N)c(Cl)c1)C(=O)N1CCC[C@H]1C(=O)N[C@H](C#N)Cc1nn[nH]n1,-6.08%,
O=C(O)c1ccc2c(c1)C(=O)N([C@@H](C(=O)O)C(c1ccccc1)c1ccccc1)C2=O,-3.16%,
COc1ccc(-c2ccc3ncnc(NCCc4cnc[nH]4)c3c2)cc1OC,1.62%,
O=C(NCCCn1ccnc1)c1nn2c(C(F)(F)F)cc(-c3ccc(Br)cc3)nc2c1Cl,5.84%,
O=C(Nc1ccc(S(=O)(=O)Nc2nccs2)cc1)c1cc(-c2ccccc2)nc2ccccc12,0.117%,
O=C(/C=C/c1ccc(Cl)cc1)Nc1cccc([S+](=O)([O-])Nc2ccccc2F)c1,,inactive
COc1ccc(C(=O)Nc2nnc(-c3ccco3)o2)cc1OC,7.14%,
C=C(C(=O)OC[C@H]1O[C@@H](OC(=O)/C=C/c2ccccc2)[C@H](O)[C@@H](O)[C@@H]1O)C(O)CO (stereo partly drawn),-20.5% [at 28 µM],
Cc1noc(C)c1-c1ccc2ncnc(NCc3ccc(C(F)(F)F)cc3)c2c1,1.79%,
CNCC(=O)Nc1ccc(Cl)cc1C(=O)c1ccc[nH]1,-18%,
Cc1ccc(-c2cc(C(=O)N3CC[S+](=O)([O-])CC3)c3ccccc3n2)cc1C,1.76%,
O=C(CSc1nnc(-c2cccc([S+](=O)([O-])N3CCCC3)c2)n1-c1ccccc1)Nc1ccc2c(c1)OCCO2,-3.67%,
CC(C)O[C@@H]1O[C@H](CO)[C@@H](O)[C@H](O)[C@H]1O,-0.57%,
Cc1ccc(S(=O)(=O)Nc2cnccc2C(=O)Nc2ccccc2)cc1,13.3%,
C/C(=C\c1ccc2c(c1)OCCO2)C1Nc2cccc3cccc(c23)N1,-1.55%,

# Target: Retinaldehyde dehydrogenase 3 (Homo sapiens) (UniProt P47895)
# Assay: qHTS for Inhibitors of the Aldehyde Dehydrogenase Family (ALDH1A3) Primary screen (AID 2061315);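 further: plate controls were DMSO vehicle for no effect and reference inhibitor for full effect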
# Conditions: ALDH inhibition qHTS; series mostly up to 56 µM; activity change, negative = inhibition: at the top concentration
SMILES,"activity change, negative = inhibition",Potency
CCC(=O)Nc1ccc(Cl)cc1C(=O)c1ccc[nH]1,1.09%,
CCCn1c(C)nc2c(NCCCN3CCCCC3C)nc(C)nc21 (stereo not drawn),4.33%,
COc1ccccc1-c1ccc(=O)n(CC(=O)NCCc2ccccc2)n1,24.3%,
COc1cccc(NC(=S)N2CCN(c3ccc(C(F)(F)F)cc3[N+](=O)[O-])CC2)n1,29.8%,
Fc1cc(Nc2nc(-c3ccncc3)nc3ccccc23)ccc1-c1cccnc1,-2.75%,
C=C1C(=O)O[C@@H]2C(OC(=O)/C(C)=C\C)/C(C)=C\C(=O)/C=C(\C)C[C@H](O)[C@@H]12 (stereo partly drawn),6.89%,
O=C1c2ccccc2C(=O)N1c1ccc2ncccc2c1,-16.4%,
Cc1ccc(C)c(OCCn2c(CCNC(=O)C3CCCCC3)nc3ccccc32)c1,,inactive
Fc1ccc(-c2nc(CCCCSc3nnc(-c4cccc5ccccc45)o3)no2)cc1,5%,
CC(C)(C)c1ccc(-c2ccc(=O)n(CC(=O)NCCc3ccccc3)n2)cc1,2.91%,
Cc1cc(C)nc(NC(=S)N2CCN(c3ccccc3C#N)CC2)c1,11.1%,
FC(F)(F)c1ccc(CSc2nc3ncc(Br)cc3[nH]2)cc1,-3.14%,
COc1cccc(NC(=S)N2CCN(c3ncc(C(F)(F)F)cc3Cl)CC2)n1,39.1%,
COc1ccccc1CNc1ccc(S(=O)(=O)Nc2nccs2)cc1,1.01%,
O=C1CCc2cc(S(=O)(=O)Nc3ccc(F)cc3)ccc2N1,-1.08%,
O=C1CCCC2=C1C(c1ccc(Cl)cc1)N=C(Nc1nc3ccccc3o1)N2 (stereo not drawn),19.3%,
FC(F)(F)c1ccccc1-c1nc(NCc2ccc(-c3ccncc3)cc2)c2ccccc2n1,-16.5%,
Cc1ccc(NS(=O)(=O)c2ccc3c(c2)n(C)c(=O)n3C)cc1C,-2.76%,
CC(C)(C)c1ccc(CSc2nc3ncc(Br)cc3[nH]2)cc1,-2.95%,
Cc1ccsc1CNc1ncnc2ccc(-c3ccc4c(c3)OCO4)cc12,3.53%,

SMILES,"activity change, negative = inhibition",Potency
O=C(OCC#CCSc1nnc(-c2cccc3ccccc23)o1)c1ccc(SC(F)(F)F)cc1,3.51%,
Oc1cccc2cc(CNc3ccccc3F)cnc12,19.8%,
Cc1nc(NCc2ccccc2)c2nc(-c3ccccc3)n(CC(C)(C)CN(C)C)c2n1,7.99%,
O=c1[nH]c2ccc(S(=O)(=O)N3CCN(S(=O)(=O)c4ccc5c(c4)OCCO5)CC3)cc2[nH]c1=O,2.99%,
CC(C)(C)OC(=O)NCc1nnc(-c2cc3ccccc3[nH]2)s1,-1.9%,
CC(C)(C)[C@H](NC(=O)c1ccc(N)c(Cl)c1)C(=O)N1CCC[C@H]1C(=O)N[C@H](C#N)Cc1nn[nH]n1,18%,
O=C(O)c1ccc2c(c1)C(=O)N([C@@H](C(=O)O)C(c1ccccc1)c1ccccc1)C2=O,-1.29%,
COc1ccc(-c2ccc3ncnc(NCCc4cnc[nH]4)c3c2)cc1OC,-13.8%,
O=C(NCCCn1ccnc1)c1nn2c(C(F)(F)F)cc(-c3ccc(Br)cc3)nc2c1Cl,32.6%,
O=C(Nc1ccc(S(=O)(=O)Nc2nccs2)cc1)c1cc(-c2ccccc2)nc2ccccc12,23.8%,
O=C(/C=C/c1ccc(Cl)cc1)Nc1cccc([S+](=O)([O-])Nc2ccccc2F)c1,,inactive
COc1ccc(C(=O)Nc2nnc(-c3ccco3)o2)cc1OC,-11.3%,
C=C(C(=O)OC[C@H]1O[C@@H](OC(=O)/C=C/c2ccccc2)[C@H](O)[C@@H](O)[C@@H]1O)C(O)CO (stereo partly drawn),0.419% [at 28 µM],
Cc1noc(C)c1-c1ccc2ncnc(NCc3ccc(C(F)(F)F)cc3)c2c1,2.72%,
CNCC(=O)Nc1ccc(Cl)cc1C(=O)c1ccc[nH]1,3.85%,
Cc1ccc(-c2cc(C(=O)N3CC[S+](=O)([O-])CC3)c3ccccc3n2)cc1C,-3.95%,
O=C(CSc1nnc(-c2cccc([S+](=O)([O-])N3CCCC3)c2)n1-c1ccccc1)Nc1ccc2c(c1)OCCO2,9.8%,
CC(C)O[C@@H]1O[C@H](CO)[C@@H](O)[C@H](O)[C@H]1O,-8.45%,
Cc1ccc(S(=O)(=O)Nc2cnccc2C(=O)Nc2ccccc2)cc1,7.39%,
C/C(=C\c1ccc2c(c1)OCCO2)C1Nc2cccc3cccc(c23)N1,2.7%,
